Only some compounds are listed: those with a hit (about 4.2% of all), similar ones and a draw of the others.
VDR inhibitor = vitamin D3 receptor (human) inhibition | VDR-SRC2-3 peptide fluorescence polarization, 2 h | P11473 | hit rate 0.93% among 400,000 | Potency, µM, most hits filed as inhibitors
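Two reagent solutions held at 4 deg C in the dark were dispensed, compounds pinned at 23 nl, and the mixture incubated 2 h at room temperature. Read-out: fluorescence polarization of VDR–SRC2-3 peptide binding.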
ALOX12 inh = ALOX12 (human) lipoxygenase inhibition | Potency, µM (titrated, usually from 108 µM), usual class: inhibitors | purified 12hLO, xylenol orange hydroperoxide absorbance | hit rate 1.1% among 580,000
Target sequence (P18054 whole entry, looked up): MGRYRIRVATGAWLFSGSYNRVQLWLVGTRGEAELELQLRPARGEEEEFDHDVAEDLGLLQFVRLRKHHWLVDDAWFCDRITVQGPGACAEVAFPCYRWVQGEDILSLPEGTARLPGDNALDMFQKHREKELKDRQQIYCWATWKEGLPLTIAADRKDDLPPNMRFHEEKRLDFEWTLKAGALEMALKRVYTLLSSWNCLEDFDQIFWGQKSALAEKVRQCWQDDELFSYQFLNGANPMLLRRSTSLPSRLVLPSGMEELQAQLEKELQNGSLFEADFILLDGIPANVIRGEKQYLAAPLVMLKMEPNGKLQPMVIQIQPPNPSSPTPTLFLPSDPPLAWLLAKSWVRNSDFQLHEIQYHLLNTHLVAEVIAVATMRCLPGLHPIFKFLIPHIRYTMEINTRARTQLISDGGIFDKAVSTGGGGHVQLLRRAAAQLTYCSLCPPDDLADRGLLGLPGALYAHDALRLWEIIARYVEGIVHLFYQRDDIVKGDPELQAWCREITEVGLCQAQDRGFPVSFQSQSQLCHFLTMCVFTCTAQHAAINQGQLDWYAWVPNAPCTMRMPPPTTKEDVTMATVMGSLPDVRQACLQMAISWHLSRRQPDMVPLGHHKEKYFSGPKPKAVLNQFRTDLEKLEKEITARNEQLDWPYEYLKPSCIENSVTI
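Purified human 12hLO (150 nM final) in 25 mM Hepes, 0.01% Triton X-100, pH 7.0 was preincubated 15 min at room temperature with compound. Then 40 uM arachidonic acid was added, 30 min. Hydroperoxide was read by Fe-XO absorbance ratio 573/405 nm.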
Sfp PPTase inh = inhibitors of Bacillus subtilis Sfp phosphopantetheinyl transferase | Potency, µM, actives largely listed as inhibitors | Biochemical Sfp PPTase activity, qHTS | hit rate 3.5% among 310,000;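 further: the enzyme is Sfp with the accession as filed and its product quenches rhodamine fluorescence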
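Buffer: 50 mM Hepes-Na pH 7.6, 10 mM MgCl2, 0.01% Nonidet P-40, 0.01% BSA. Enzyme 15 nM, pre-exposed to compound 15 min; substrates then added and fluorescence change tracked over 30 min.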
PLK1 PBD block = blocks phosphopeptide binding to human PLK1 polo-box domain. P53350. Plk1 PBD binding of FITC phosphopeptide, fluorescence polarization. Potency, µM, usual class: inhibitors. hit rate 2.8% among 360,000. AID 720504; further: series mostly up to about 57 µM; nearly all actives have a fitted effect of over 65% in size
A number is an active result; 0 = inactive; ? = inconclusive; - = no result shown; ! = a repeat was not active. The call rests on the fitted dose curve; in most records, active means well fitted curve in the direction sought with a large enough effect; inconclusive means small, poorly fitted or top-dose-only effect, or another doubt; inactive means no such curve, though single readings can be large; an effect the other way counts as inactive or inconclusive.

SMILES | VDR inhibitor | ALOX12 inh | Sfp PPTase inh | PLK1 PBD block
COc1ccc(CCn2c(O)c(C=NCc3cccnc3)c(=O)[nH]c2=O)cc1OC | 0 | 0 | 0 | 27µM
CC(=O)c1ccc2c(c1)C1C(Cl)C(Sc3ccccc3[N+](=O)[O-])CC1C(c1ccccc1[N+](=O)[O-])N2 (configuration not stated) | 0 | 0 | ? | 0
O=C(O)CC1OCC=C2CN3CCC45c6ccccc6NC4C1C2CC35 (configuration not stated) | 0 | 0 | 0 | 0
COc1cc(NC(=O)OC[C@H]2C[C@@H]3CCN2C[C@@H]3c2cc(-c3ccc(N(C)C)cc3)nc(C)n2)cc(OC)c1 | - | 45µM | - | -
CCC(=NCCC(c1ccccc1)c1ccccc1)c1c(O)n(C)c(=O)n(C)c1=O | 0 | 0 | 0 | 0
Oc1ccc(CC2CC3CCN2CC3)cc1O (configuration not stated) | 0 | ? | 0 | 0
CC(=O)c1ccc2c(c1)C1C(Cl)C(Sc3ccccc3[N+](=O)[O-])CC1C(c1ccccc1)N2 (configuration not stated) | ? | ? | 0 | 15µM
C[C@H](N)CN1CCc2ccc(Br)cc21 | 0 | 0 | - | 0
CCc1cnc(N2CCC3(CC2)C(=O)Nc2cc(OCC4CC4)c(OC)cc23)nc1 | - | 0 | - | -
COc1ccccc1-c1cc([C@H]2CN3CC[C@H]2C[C@@H]3COC(=O)Nc2ccccc2)nc(C)n1 | - | 0 | - | -
NC(C(=O)O)c1cc(=O)[nH]o1 (configuration not stated) | 0 | ? | 79µM | 0
COc1ccc(-c2nc(NC(=O)Cn3c(=O)oc4ccccc43)sc2C)cc1 | 0 | 0 | ? | 0
Cc1cc(CN2CCC3(C2)C(=O)N(C)c2ccccc23)no1 (configuration not stated) | - | 0 | - | -
Nc1c2c(nc3sc4c(c13)CCCC4)CCCCC2 | 0 | 0 | 0 | 0
O=C(Oc1ccc(Cl)cc1)N1CCOCC1 | 79µM | 0 | 0 | 11µM
Cc1[nH]c2ccc(C#N)cc2c1CCN | - | 0 | - | -
CC[C@]1(O)CC(O[C@@H]2CC(N(C)C)C(O)C(C)O2)c2c(cc3c(c2O)C(=O)c2c(O)ccc(O)c2C3=O)C1C(=O)OC (some centres not stated) | 0 | - | 0 | -
CCn1c(O)c(/C=N/NC(=O)c2ccncc2)c(=O)n(CC)c1=S | 0 | 0 | 79µM | 0
CC(=O)c1cccc(NC(=O)OC[C@H]2C[C@@H]3CCN2C[C@@H]3c2cc(C3CCCC3)nc(C)n2)c1 | - | 0 | - | -
CN(C)c1ccc(C(=O)NC[C@H]2C[C@@H]3CCN2C[C@@H]3c2cc(C3CCCCC3)nn2C)cc1 | - | 0 | - | -
CCOC(=O)c1c(-n2c(C)cc(/C=C3\C(=O)NC(=O)N(C)C3=O)c2C)sc2c1CCCC2 | ? | ? | ? | 2.7µM
CCCN(CCC)C1Cc2cc(OC)c(OC)cc2C1 | 0 | 0 | 0 | 0
C=CCN1C(=O)/C(=C/c2cc(C)n(-c3cccnc3)c2C)C(=O)NC1=S | 0 | ? | 0 | 1.5µM
Cc1cc(/C=C2\C(=O)NC(=O)N(c3ccc(Cl)cc3)C2=O)c(C)n1-c1sc2c(c1C#N)CCCC2 | ? | 11µM | 32µM | 1.2µM
O=C(O)c1ccc(Cl)nc1 | 0 | 0 | 0 | 19µM
SMILES | VDR inhibitor | ALOX12 inh | Sfp PPTase inh | PLK1 PBD block
O=C(NC1CCCCC1)OC[C@H]1C[C@@H]2CCN1C[C@@H]2c1cc(C2CCCC2)nc(-c2ccncc2)n1 | - | 32µM | - | -
NC(N)=N/N=C/c1ccc(N(c2ccccc2)c2ccccc2)cc1 | 0 | ? | 40µM | 0
O=C(O)c1ccc[nH]c1=S | 0 | ? | 8.9µM | ?
CN1CCN2c3ccc(N)cc3CC3(C(=O)NC(=O)NC3=O)C2C1 (configuration not stated) | 0 | ? | 22µM | 0
O=C1Nc2cc(C(=O)N3CCC4(CC3)OCCO4)ccc2NC1CSCc1cccc(F)c1 (configuration not stated) | - | - | 50µM | -
CCOC(=O)c1ccc(-n2c(N)c(C(=O)NCC3CCCO3)sc2=S)cc1 (configuration not stated) | ? | 0 | 32µM | 12µM
O=C(C(=C1N(Cc2ccc(Cl)nc2)CCN1Cc1ccc(Cl)nc1)[N+](=O)[O-])C(Cl)Cl | 0 | 0 | 0 | ?
CCOc1ccccc1-n1c(O)c(C=NCc2ccc3c(c2)OCO3)c(=O)[nH]c1=O | 0 | 0 | 0 | 0
O=C1NC(=O)C(Sc2ccccc2[N+](=O)[O-])C(=O)N1 | 40µM | 10µM | 20µM | 3µM
FC(F)(F)c1ccc(CN2CCNCC2)cc1 | 0 | ? | 0 | 0
O=C(O)CC1OCC=C2CN3CCC45C6=CC(=O)C(=O)C([N+](=O)[O-])=C6NC4C1C2CC35 (configuration not stated) | 79µM | - | 14µM | ?
CC(C)NC(=O)OC[C@H]1C[C@@H]2CCN1C[C@@H]2c1cc(C2CCCC2)nc(-c2ccncc2)n1 | - | 28µM | - | -
COc1ccc(CCNCc2cccc(Br)c2)cc1 | - | 1.3µM | - | -
Oc1ccc(C[C@H]2NCCc3cc(O)c(O)cc32)cc1O | 0 | ? | 71µM | 0
Cc1ccc(OCCOc2cccc(C=C3C(=O)NC(=O)NC3=O)c2)c(C)c1 | ? | ? | 50µM | 5.3µM
CN1C(=O)C(Cc2ccsc2)C(=O)N(C)C1=O | ? | 0 | 28µM | ?
CCOP(=O)(/C=C(\Cl)c1ccccc1)C(O)c1ccc(F)cc1 (configuration not stated) | ? | 0 | 0 | 21µM
COc1ccc(S(=O)(=O)N2[C@H]3CC[C@@H]2c2cnc(C)nc2C3)cc1 | - | 0 | - | -
O=C(c1ccc2c(c1)N(Cc1ccccc1)CCS2)N1CCC2(CC1)OCCO2 | 0 | 0 | 0 | 0
O=C(Nc1cccc(C(F)(F)F)c1)OC[C@H]1C[C@@H]2CCN1C[C@@H]2c1cc(C2CCCC2)nc(-c2ccncc2)n1 | - | 50µM | - | -
COc1ccc2c(c[n+](C)c3c4cc5c(cc4ccc23)OCO5)c1OC | 28µM | 9.7µM! | 50µM | -
CC(=O)c1ccc(NC(=O)OC[C@H]2C[C@@H]3CCN2C[C@@H]3c2cc(C3CCCC3)nc(-c3ccncc3)n2)cc1 | - | 0 | - | -
CN1CCN(CCC(=O)OC2CC3CCC(C2)N3C)CC1 (configuration not stated) | 0 | ? | 0 | 0
CC1(C)CC(=O)C(C2(O)C(=O)NC(=O)NC2=O)=C(O)C1 | 45µM | 0 | 0 | 0
O=C(Nc1ccc(OC(=O)N2CCCC2)cc1)N1CCOCC1 | 0 | 0 | 0 | 0
SMILES | VDR inhibitor | ALOX12 inh | Sfp PPTase inh | PLK1 PBD block
COc1ccc(CCNCc2ccc(Br)cc2)cc1 | - | 22µM | - | -
O=C1NC(=O)N(c2ccc(Cl)cc2)C(=O)/C1=C\c1ccc(Sc2nc3ccccc3[nH]2)o1 | 0 | 8.9µM | 71µM | 3.8µM
Cc1ccc(NC(=O)Cn2c(=O)oc3ccccc32)cc1C | ? | 0 | 0 | 21µM
Cc1ccc(-[n+]2c(Cc3nn(-c4ccccc4)c(C)[n+]3-c3ccc(C)cc3)nn(-c3ccccc3)c2C)cc1 | - | 0 | - | 0
CN1CSC(=S)N(C)C1 | 0 | 0 | 45µM | ?
CCC(C)NC(=O)CN1C(=O)CN=C(c2ccccc2)c2ccccc21 (configuration not stated) | 0 | 0 | 0 | 0
CN1C(=O)N(C)C(=O)C2(Cc3cc(N)ccc3N3CCN(c4ccccc4F)CC32)C1=O (configuration not stated) | - | ? | 0 | -
Cc1cc(C=C2C(=O)NC(=O)NC2=O)c(C)n1-c1cccnc1 | 0 | ? | 0 | ?
